Screens as filed in PubChem.
Vaccinia mCherry – vaccinia inhibition (mCherry reporter); Vaccinia virus mCherry reporter infection, fluorescence; Potency, µM (series often up to 36.5 µM), inactives show at the top dose activity change, negative = inhibition, actives largely listed as inhibitors; AID 720579; 310,000 tested, 0.63% active; calls by dose curve; tested in A549 cells; further: potency means the concentration at half of the fitted maximal effect; nearly all actives have a fitted effect of over 35% in size
HCV inhibitor – inhibitors of hepatitis C virus infection; Huh7.5.1 HCVcc-Cre infection, luciferase reporter, 44 h; Potency, µM (doses to about 41.8 µM), for the others: at the highest dose activity change, negative = inhibition, usual class: inhibitors; 340,000 tested, 3.4% active; active means well fitted inhibition curve with a large enough effect; inconclusive means small, poorly fitted or top-dose-only effect, or another doubt; inactive means no such curve, though single readings can be large or run the other way; further: potency means the concentration at half of the fitted maximal effect
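After 44 h co-culture of compound, cells and HCVcc-Cre (~0.5 moi), substrate is added for 15 min at room temperature and luciferase measured over 15 sec. Cells were seeded at 1,000/well and pre-cultured 4 h.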
LASV entry inh – Lassa virus entry inhibition | Lassa virus pseudotype entry inhibition, cell reporter | Potency, µM (titrated, usually from 37.9 µM), for inactives: at the top dose activity change, negative = inhibition, actives largely listed as inhibitors | 300,000 tested, 1.2% active; calls by dose curve; tested in HEK293 cells; further: potency means the concentration at half of the fitted maximal effect; nearly all actives have a fitted effect of over 50% in size
Marburg entry inh – inhibitors of Marburg virus binding or cell entry; Marburg virus pseudotyped entry inhibition, cell reporter; Potency, µM (titrated, usually from 37.8 µM), for inactives: top-dose activity change, negative = inhibition, actives largely listed as inhibitors; 300,000 tested, 1.8% active; calls by dose curve; tested in HEK293 cells; further: potency means the concentration at half of the fitted maximal effect
HCMV inh – inhibitors of human cytomegalovirus | AID 1259415 | HFF cells, HCMV-luciferase reporter, 72 h; hits give low values | 410,000 tested, 4.5% active | activity change, negative = inhibition, % at 57.5 µM; in the data active means activity change below about -60%; inconclusive means no clear call, values can overlap the other calls; inactive means above about -39%
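Steps: HFFs plated, 16 h 37C; compounds added; HCMV-luciferase added to MOI 1 PFU/cell; 72 h 37C; OneGlo reagent, 5 min room temperature; luminescence read, normalized to controls.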
Vaccinia Venus – vaccinia inhibition (Venus reporter) | Vaccinia virus Venus reporter expression, fluorescence | Potency, µM (doses to about 36.5 µM), for inactives: at the top dose activity change, negative = inhibition, hits mostly inhibitors | 330,000 tested, 0.46% active; calls by dose curve; tested in A549 cells; further: potency means the concentration at half of the fitted maximal effect; nearly all actives have a fitted effect of over 30% in size
The depositor's hits bear a star; i = inactive; ? = inconclusive; nt = no result shown; [ ] = remark or other dose. Shown are actives, neighbours in structure and some others; about 7.8% of the full set was active somewhere. On the % scale 0 is the no-effect control and ±100 the full control effect.

SMILES	Vaccinia mCherry	HCV inhibitor	LASV entry inh	Marburg entry inh	HCMV inh	Vaccinia Venus
COCCNC(=S)N1CCN(c2nc(-c3ccc(F)cc3)cs2)CC1	nt	?	nt	nt	-7	nt
COc1ccc(NC(=S)N2CCN(C/C=C/c3ccccc3)CC2)c(OC)c1	-17%	-11%	1%	-2%[46.1 µM]	?	-8%
Cc1cccc(S(=O)(=O)c2cn(C)c3cc(N4CCN(c5ccc(F)cc5)CC4)c(F)cc3c2=O)c1	-4%	nt	7%[46.1 µM]	nt	-34	-12%
CCCn1c2c(c(O)c(C(=O)NCCCN(CC)CC)c1=O)CCCC2	-18%	?	-17%	10µM*	-13	-28%
Cc1cc(C)cc(CC(Cc2nc3ccccc3[nH]2)c2nc3ccccc3[nH]2)c1 (stereo unspecified)	-14%[1.46 µM]	5µM*	?	?	-101*	14µM*
Cc1ccc(SCCNC(=O)c2ccc(C)c(S(=O)(=O)Nc3cccc(C)c3)c2)cc1	-5%	-19%	?	?	-70*	-10%
COc1cccc(C(=O)NCCSc2c(-c3ccc(F)cc3)[nH]c3ccccc23)c1OC	-11%	nt	?	?	-25	-16%
COC(=O)c1ccc(C(=O)OC)c(NC(=O)CN2CCN(c3ccc(OC)cc3)CC2)c1	i	6%	-23%	-1%[46.1 µM]	-21	-25%
Cc1cc(NCc2ccc(Cl)cc2)n2cnnc2n1	?	nt	10%[46.1 µM]	2%[46.1 µM]	-16	-28%
O=C(Nc1cnc2ccccc2c1)c1ccncc1	-2%	15%	nt	nt	53	-19%
Cn1nc(-c2ccc(OCC(=O)N3CCN(Cc4ccccc4)CC3)cc2)c2ccccc2c1=O	-14%	6.3µM*	-15%	8.2µM*	?	?
CCOC(=S)SCc1cn2ccccc2n1	i	-2%	14%	-16%[46.1 µM]	-29	-7%
COc1ccc(C(=O)Nc2nc3ccccc3[nH]2)cc1OC	nt	-16%	12%	-20%	119	nt
COc1cc(OC)c2c(-c3cccc(-c4ccc(OC)c(OC)c4)c3)cc(=O)oc2c1	-25%	?	nt	nt	-30	?
Cc1ccc(F)c(C(=O)N2CC3ON=C(c4c(F)cccc4Cl)C3C2)c1F (stereo unspecified)	nt	nt	nt	nt	4	nt
COc1ccc(-c2nc(CSCC(=O)N3CCN(c4ccc(F)cc4)CC3)c(C)o2)cc1	?	nt	-27%[46.1 µM]	?	-90*	?
COC(=O)c1[nH]c2ccc(C)cc2c1NC(=O)CN1CCN(c2ccc(F)cc2)CC1	?	?	13µM*	?	-83*	-14%
O=C(C[n+]1ccn(-c2ccccc2)c1)c1ccc([N+](=O)[O-])cc1	nt	?	nt	nt	-63*	nt
CC(C)(C)c1ccc(/C=N/Nc2ccc(C(=O)O)cc2)cc1	?	6%	2µM*	3.7µM*	-76*	?
CCCCCCn1c(=O)[nH]c2c(c1=O)CCC2	i	-5%	-15%[46.1 µM]	6%[46.1 µM]	19	-11%
Cc1ccccc1-c1nc(SCC(=O)NCc2ccc(F)cc2)c2c(=O)n(C)c(=O)n(C)c2n1	-9%	nt	13%[46.1 µM]	nt	-6	-12%
CCC[C@H]1[C@@H](NS(=O)(=O)c2ccc(C#N)cc2)CC[C@@]23CCCN2C(=O)CCC[C@@H]13	nt	nt	nt	nt	-2	nt
O=c1[nH]c(O)c(N=Nc2ccc3c(c2)OCCO3)c(=O)[nH]1	-9%	-14%	?	?	-82*	3%
Oc1ccc(Br)cc1-c1cc(-c2ccccc2F)[nH]n1	nt	?	24%	-11%	130	nt
Cc1ccnc(NCc2cc(Cl)cc(Cl)c2O)c1	i	nt	nt	nt	27	-17%
SMILES	Vaccinia mCherry	HCV inhibitor	LASV entry inh	Marburg entry inh	HCMV inh	Vaccinia Venus
CCc1cccc(NC(=O)C2CCCN(c3ncnc4c3nc3n4CCCCC3)C2)c1 (stereo unspecified)	i	11µM*	?	?	?	?
CCOc1cc2c(cc1O)C(=NO)CC1C2CCC2(C)C(O)CCC12 (stereo unspecified)	?	?	?	?	-76*	?
O=C(NNc1c2ccccc2nc2ccccc12)C(O)c1ccccc1 (stereo unspecified)	nt	?	nt	nt	0	nt
O=C(N/N=C(\Cc1ncc[nH]1)c1ccccc1)c1cccnc1	11µM*	?	?	?	?	?
CCOC(=O)CNC(=O)Nc1cc(C(=O)NCc2ccccc2OC)ccc1N1CCCC1	-9%	nt	12%[46.1 µM]	nt	15	-3%
C[C@H]1CN([C@@H](C)CO)C(=O)Cc2cc(NS(C)(=O)=O)ccc2O[C@@H]1CN(C)Cc1ccc(Cl)c(Cl)c1	-12%	?	nt	nt	-13	-28%
Cc1cc(C)nc(SCc2ccc(C(=O)N/N=C/c3cccc(O)c3O)cc2)n1	8.9µM*	13µM*	?	7.3µM*	-99*	?
CCc1nn(C(C)C(=O)N2CCN(c3cccc(C(F)(F)F)c3)CC2)c(=O)c2cc3occc3n12 (stereo unspecified)	-7%	nt	-3%[46.1 µM]	?	-8	-11%
Cc1ccc(CNC(=O)c2ccc(N3CCCC3)c(NC(=O)Nc3ccc(C)cc3)c2)cc1	-25%	nt	1%[46.1 µM]	nt	-74*	-26%
OC(CCN1CCCC1)(c1ccccc1)C1CCCCC1 (stereo unspecified)	-17%	3%[8.37 µM]	?	?	-60*	-17%
Cc1cccc(N2CCN(C(=O)CS(=O)(=O)c3cccc4nsnc34)CC2)c1C	-22%	nt	?	nt	23	-8%
CCS(=O)(=O)c1ncc(Cl)c(C(=O)Nc2ccc(S(=O)(=O)N3CCCC(C)C3)cc2)n1 (stereo unspecified)	?	13µM*	?	?	-101*	?
CCC[C@@H]1Cc2c(sc3nc(SC)nc(N)c23)CO1	nt	nt	nt	0%[46.1 µM]	nt	nt
COc1ccc(NC(=O)CCc2nc3cccnc3n2Cc2cccs2)c(OC)c1	-9%[7.34 µM]	nt	18%[46.1 µM]	-5%[46.1 µM]	-27	5%
O=[N+]([O-])c1ccc(/C=N/n2cnc3ccccc32)s1	5µM*	?	?	?	48	6.3µM*
C/C(=N\NC(=O)CCCNc1ccc(C)cc1)c1ccccn1	11µM*	?	-20%	6.5µM*	-67*	?
CC1=NN(c2nc3ccccc3[nH]2)C(=O)C1Cc1ccccc1 (stereo unspecified)	-27%	3.5µM*	?	?	nt	-18%
COC(=O)c1ccccc1C[C@]1(C(=O)OC)C=C[C@H](C)[C@@H](c2ccccc2)N1C(=O)C(F)(F)F	nt	nt	?	-16%[14.2 µM]	nt	nt
CCc1c(C)nc2ncnn2c1N1CCC(C(=O)N2CCN(c3ccc(F)cc3)CC2)CC1	nt	?	4%	-14%	-88*	nt
Cc1cc(S(=O)(=O)NCc2nc(N3CCCC3)c3cc(Cl)ccc3n2)c(C)s1	-22%	nt	nt	nt	nt	-11%
CC(=O)Oc1ccccc1C(=O)Nc1ccccc1	nt	nt	nt	nt	-17	nt
C/C(=C\C(=O)c1ccc(C)cc1)Nc1cccc(O)c1	-25%	13µM*	-26%	-16%	89	-8%
Cc1ccc(C)c(S(=O)(=O)N2CCN(C(=O)C3CCN(c4ncnc5sc(C)c(C)c45)CC3)CC2)c1	-2%	11µM*	?	?	-67*	-19%
